INHIBITION data for 110 compounds are collected here from ChEMBL document CHEMBL4513216, “Probing the Open Global Health Chemical Diversity Library for Multistage-Active Starting Points for Next-Generation Antimalarials” (ACS Infect Dis, 2020).

Each structure is given as a SMILES string. About 8,600 (12%) of roughly 69,000 compounds showed an effect of 50% or more. This is one part of a sample in which strong results are shown more often than they occur.

This assay deals with Plasmodium berghei. Kind of assay: Screen against P. berghei liver stage (PbLuc), transformed with Luciferase, at 10uM. Particulars: tested at 10 uM. Type of assay: functional, HepG2.
In the case of `CN1[C@H](CN2CCCC2)C[C@@H]2CN(Cc3ccoc3)CC[C@@H]21`, the INHIBITION is given as -14.3%. The result for `Cc1noc(C(C)N(C)CC(=O)NCCc2ccc(Cl)cc2)n1` (stereo not given) reads -9.3%; that for `COC1CCN(c2ccc(NC(=O)Cn3cccn3)cc2)CC1`, 8.31%; that for `CS(=O)(=O)N[C@H]1CCO[C@]2(CCN(C(=O)c3ccccn3)C2)C1`, 4.27%. The figure for `CCn1ncc2c1CCCC2NCc1cccc2c1OCO2` (stereo not given) is 33.8%; for `CN1CCC(N(C)CCC(=O)N2CCC(Oc3ccc(Cl)cc3)CC2)C1` (stereo not given) it is 67.4%.

Turning to `Cc1nn(C)c2cn(CC(=O)N3CCN(c4ccccc4)CC3)nc12`, the INHIBITION was 30.8%. The figure for `c1c(CN2CCOCC2)nc2n1CCN(C1CCOCC1)C2` is 27.5%; for `Cc1cc2c(=O)n3c(nc2s1)CCN(C(=O)c1c(C)noc1C)CC3` it is 41.2%.

Take `CC(C)c1nn(C)c(N(C)C)c1CNCc1cccc(CN(C)C)c1`: the INHIBITION turned out to be 21.8%. In the case of `O=C(CN1CCOC(CNc2cccnn2)C1)NCc1ccccn1` (stereo not given), the INHIBITION turned out to be 23.5%. The figure for `OC(CN(Cc1ccccc1)Cc1ccon1)c1cccs1` (stereo not given) is 70.1%. Take `CC(C)CCN1CCC2(CC1)CN(C(=O)c1cnccn1)CCO2`: the INHIBITION is reported as -12.6%. For `CCc1noc(C(C)N2CCC(O)CC2)n1` (stereo not given), the INHIBITION is given as 37.9%. The figure for `Cc1ccc2c(c1)C(=O)NCC1(CCN(C(=O)c3cnccn3)CC1)O2` is -32.2%; for `Cc1ccc(NC(=O)Cn2cc(I)cn2)cc1` it is 23.2%.

For `COCCN1CCN(Cc2ccncc2)[C@H]2CS(=O)(=O)C[C@H]21`, the INHIBITION is recorded as 63.5%. The result for `CN(C)C(=O)NCc1ncn2c1CN(Cc1cccs1)CCC2` reads 52.3%; that for `COc1ncnc(N)c1CNCCc1ccc(-n2cccn2)cc1`, 16.8%; that for `COc1ncccc1CN1C[C@@H]2CN(c3ncccn3)C[C@@H]2C1`, 47.4%.

With `O=C(c1ccnc(-n2ccnc2)c1)N1CCCC(n2cccn2)C1` (stereo not given), the INHIBITION is 36.1%. The result for `Fc1cnc(N2C[C@H]3CCC[C@@]3(COc3ccccn3)C2)nc1` reads 76.6%.

Turning to `Cc1cc(CN(C)C(=O)NC2CCN(C3CC3)CC2)no1`, the INHIBITION is recorded as 3.75%. The result for `Cc1ccc(N2CCO[C@H]3CN(Cc4ccncc4)C[C@H]32)nn1` reads 22.7%; that for `CC(C)N1CC[C@H]2[C@H](C[C@@H](Cn3cccn3)N2c2nccs2)C1`, 54.4%; that for `CCS(=O)(=O)c1ccccc1N1CCC(N)CC1`, 31.8%. The figure for `CC(C)n1ncc2c1NC(=O)CSC2C(F)(F)F` (stereo not given) is -38%. For the compound `Nc1nc2c(c(=O)[nH]1)CCN(C(=O)c1ccccc1N1CCCC1)C2`, the INHIBITION is recorded as 8.24%.

With `Cc1ccc(C)c(OCc2cc(C(=O)N(C)CC(O)CO)no2)c1` (stereo not given), the INHIBITION is reported as 10.4%. For the compound `C[C@@H]1CN(c2nc(O)cc(Cc3ccccc3F)n2)C[C@H](C)O1`, the INHIBITION worked out at 15.5%. The result for `Cc1c(C(=O)N2C[C@@H](CN(C)CCO)[C@@H](CO)C2)sc2ccccc12` reads 32.1%; that for `Cn1cc(CN2CCc3c(nnn3C)C2COCc2ccccc2)cn1` (stereo not given), -90.3%. The result for `CCN(CC)C(=O)[C@@H]1C[C@H](N)CN1c1nnc(-c2ccccc2)s1` reads 56.3%; that for `CCS(=O)(=O)N1CCc2ncnc(OC)c2CC1`, 79.2%. The result for `N#Cc1ccc(C(=O)O)nc1C=Cc1cccc(Br)c1` reads 39.4%; that for `OCC1(CCOc2ccccc2)CCCN(c2ccc(Cl)cn2)C1` (stereo not given), 83.3%; that for `Cc1cc(C)c(CNC(=O)N2CCN(c3nccs3)CC2)c(=O)[nH]1`, -5.6%. For `N#CC1(C(=O)N2CCOC(c3ccc(Cl)cc3)C2)CCCC1` (stereo not given), the INHIBITION amounted to 57.1%. With `O=C(Cc1cccnc1)NCCSc1ccccc1F`, the INHIBITION is -11.6%.

Regarding `COc1c(C2CCCN2CC(=O)N(C)c2nccs2)c(C)nn1C` (stereo not given), the INHIBITION is reported as 8.7%. `Cc1cnccc1CN1Cc2ccccc2OC2(CCC(CO)CC2)C1` (stereo not given): the INHIBITION is recorded as 41.2%. The result for `CC1c2ncc(Cn3cncn3)n2CCN1C(=O)c1ccccn1` (stereo not given) reads 60.9%; that for `CCC(=O)c1ccc(OCC(=O)NC(C)Cc2cc(C)n[nH]2)cc1` (stereo not given), 27.6%; that for `O=C(NCc1ccc2c(c1)OCO2)c1ccccc1C1CCNC1` (stereo not given), 31%. With `CN(CCn1cccn1)C1CCCN(Cc2noc(C3CC3)n2)C1` (stereo not given), the INHIBITION is given as 39.7%. Consider `CC(c1ccccc1F)N(C(=O)CSCC(N)=O)C1CC1` (stereo not given), for which the INHIBITION is listed as 35.9%. The result for `Cc1nc(NCc2noc(C3CCCO3)n2)c2sccc2n1` (stereo not given) reads 75.4%. In the case of `COCC(NC1CCN(CC(C)C)CC1)c1ccnn1C` (stereo not given), the INHIBITION came out at -1.49%. The figure for `CCS(=O)(=O)Nc1ccn(Cc2c(F)cccc2Cl)n1` is -39.5%; for `Cc1nc(CNC(=O)N(Cc2ccccc2)CC(C)(C)O)oc1C` it is 28.6%. As for `COCC(=O)Nc1ccc(N2CCC(OC)CC2)c(C(F)(F)F)c1`, the INHIBITION is listed as 30.3%. Take `Cc1ccc(C(=O)N2CCCN(Cc3cccs3)CC2)c(=O)[nH]1`: the INHIBITION is reported as 17.68%. The figure for `CN1CCN(C2CCN(CCOc3ccc(Cl)cc3)CC2)C1=O` is 36.1%; for `COCC1CN(Cc2cc(C)on2)Cc2cn(CC3CCCC3)nc21` (stereo not given) it is 15.3%. Consider `COc1ccc(CN(C)C2CSCCSC2)c2cccnc12`, for which the INHIBITION was determined as 57.4%. The figure for `Cc1ccc(-c2ncc(C(=O)NCCNC(=O)C(C)C)s2)c(C)c1` is -10.9%.

On to `CN1CC(=O)N(c2ccsc2)CC12CCN(C(=O)CC1CCCC1)C2` (stereo not given), for which the INHIBITION is on record as 21.8%. The result for `Cn1cc(C(=O)N[C@@H]2CN(CC3CCOCC3)[C@@H]3CCCO[C@@H]32)cn1` reads -14.4%; that for `Cc1cnn(CC2CCCCN2CC(=O)Nc2nc(C)cs2)c1` (stereo not given), 33.8%. Regarding `CCCn1nnnc1COc1cc(OC)ccc1C(=O)OC`, the INHIBITION turned out to be 18.4%. The result for `CN1CC(=O)N(c2cccc(F)c2)CC12CCN(S(=O)(=O)C1CC1)C2` (stereo not given) reads 5.44%. With `CNC(=O)c1cc2c(nc1NCC(C)C)CCN(CC1CC1)CC2`, the INHIBITION came out at 86.7%.

In the case of `Cc1cc(-c2cc(C3CCOC3)c(C#N)c(N)n2)ccc1Cl` (stereo not given), the INHIBITION is 23.9%. Take `CCOC(=O)c1sc(NC(=O)C(C)(C)C)c(C#N)c1C`: the INHIBITION came out at -43.6%.

As to `O=C(NCc1ccco1)[C@H]1COC[C@H]2CN(Cc3ccoc3)C[C@H]21`, the INHIBITION is reported as 25.2%. The figure for `O=C(CCc1nccs1)N1CCN(c2nccs2)CC1` is -2.19%. The figure for `Cc1nc(NCCN2CCCC2=O)cc(C2CN(C(C)C)CCO2)n1` (stereo not given) is 25%; for `CN(C)CCN1CCN(C(=O)c2ccn(C)c(=O)c2)CC1` it is -7.31%. For `CCS(=O)(=O)N1CCN(Cc2ccncc2)c2nc(C)ccc2C1`, the INHIBITION turned out to be 48.6%. As to `Cc1ccc(C(=O)NCc2cccnc2N(C)C)o1`, the INHIBITION was 12.35%. The figure for `O=C(NCc1ccco1)N(CCCO)C1CCCc2ccccc21` (stereo not given) is 11.9%; for `Cc1csc2nc3n(c(=O)c12)CCN(Cc1ccccn1)CC3` it is 1.5%. The result for `Cc1ccc(C(=O)Nc2cn[nH]c2)cc1F` reads 0.5%; that for `Cc1cccc(Cc2cc(C)nc(C3CCCNC3)c2)c1` (stereo not given), 54.5%; that for `Cc1cc(NCc2ccco2)nc2[nH]nc(N)c12`, 61%. On to `Nc1ncc(-c2ccc(C(F)(F)F)cc2)c(C2CCCNC2)n1` (stereo not given), for which the INHIBITION is given as 70.1%. Take `COc1cccc(N2CCN(Cc3cccc(CCN)c3)CC2=O)c1`: the INHIBITION is given as 35.1%. The figure for `Cc1nn(C)c(C)c1OCC(=O)NCc1cccc(C(=O)O)c1` is 38.6%.

For the compound `Nc1ccc(C(=O)N2CCC(Oc3cccc(C(F)(F)F)c3)CC2)cn1`, the INHIBITION is given as 29.8%. The result for `O=S(=O)(C1CC1)N1CCC2(CCN(Cc3nccs3)CC2)CC1` reads -12.1%; that for `OC(COc1ccccc1)CN1CCc2c(ncn2C2CC2)C1` (stereo not given), 5.97%. For `COc1ccccc1Nc1nc2c(s1)C(=O)CN(C(=O)CC(C)C)C2`, the INHIBITION was found to be 59%. The figure for `Cn1ccnc1CN1CCC2(CCC(=O)N2CCN2CCCC2)CC1` is 35.2%; for `CN(C)CC(=O)N1CCCC2(CCN(c3ccccc3)C2=O)C1` (stereo not given) it is -4.82%. The result for `CCOC1COC2(CCN(S(=O)(=O)c3ccc(F)cc3)CC2)C1` (stereo not given) reads 45.7%; that for `Cc1csc(N2CCCN(C(=O)c3cccs3)CC2)n1`, 29.2%. Consider `Cc1cc(N2CCC(N(C)C(=O)c3sccc3C)CC2)nc(C)n1`, for which the INHIBITION was 68.6%. The result for `Cc1cnn(C2CCCN(C(=O)c3ccc(N(C)C)nn3)C2)c1` (stereo not given) reads 11.6%; that for `CCCN1CCN(C(=O)c2scnc2C)CC1`, 11.1%. The result for `O=C(CC(F)(F)F)N1C[C@H]2CC[C@@H](C1)N(Cc1ccccc1)C2=O` reads 26.9%; that for `O=C(Cc1cccc2ccccc12)N1CCC(Nc2cccnn2)CC1`, -9.76%.

For the compound `CSc1ccccc1C(=O)N1C[C@@H]2CC[C@H]1CN(C(=O)N(C)C)C2`, the INHIBITION is recorded as 21.2%. Regarding `O=C(CN1CCOC(Cn2cncn2)C1)NCc1cccs1` (stereo not given), the INHIBITION is 34.05%. The figure for `O=C1CCC2(CCN(Cc3cscn3)CC2)CN1C1CCC(O)CC1` (stereo not given) is -60.7%; for `COCCN1CCc2nc(SCc3ccc(F)cc3)[nH]c(=O)c2C1` it is 56.3%; for `Cc1c(NC(=O)N(C)CCn2cnnc2)cccc1OC1CCCC1` it is 13.3%. `COCCS(=O)(=O)NC(C)c1ccccc1Br` (stereo not given): the INHIBITION is 4.34%. The result for `Cc1nc(CN2CCO[C@H]3[C@@H](OCc4ccccn4)CC[C@@H]32)cs1` reads 40.4%; that for `O=C(Cc1ccccn1)N1CCN(CC2CC2)c2ncccc2C1`, 24.5%. With `CC(c1cccc(F)c1)N1CCN(Cc2nccn2C)CC1` (stereo not given), the INHIBITION is recorded as -39.7%.

Turning to `COCCN(C)C(C(=O)O)c1ccc(F)c(C)c1` (stereo not given), the INHIBITION worked out at 14%. The result for `COc1ccc(C2OC(COc3ccc(C)cc3)=NN2C(C)=O)cc1` (stereo not given) reads -13.6%. The result for `CCN1CC2(CCC1=O)CCN(c1ccc(C(C)=O)cn1)CC2` reads 5.46%; that for `CC(=O)N1CCN(C(=O)NCc2cccnc2OC(C)C)CC1`, 48.2%. The result for `Fc1cnc(N2CC[C@@H]3O[C@H](COCc4ccccn4)CC[C@@H]32)nc1` reads -21.7%; that for `CSc1ccc(CNC(=O)Cc2c(C)n[nH]c2C)cc1`, 21.8%. Consider `CNC(=O)c1n[nH]c2c1C(c1cccc3[nH]ccc13)CC(=O)N2` (stereo not given), for which the INHIBITION is 24.4%. Regarding `Cc1nnc(N2C[C@@H](OCCCn3cccn3)[C@H]3OCCC[C@H]32)s1`, the INHIBITION turned out to be 50.1%. For `CN(C)CCN(Cc1ccc(C(F)(F)F)cc1)C(=O)c1cc[nH]n1`, the INHIBITION is 63.3%. The result for `CS(=O)(=O)N1CCCC(C(=O)Nc2cnn(Cc3ccc(F)cc3)c2)C1` (stereo not given) reads 30.8%.
